Laboratory results as given in PubChem BioAssay (NCATS).
Unmarked numbers belong to inactive results. Results filed as inconclusive are left out. Entries that show only a call come without a potency. The source made the active and inactive calls. Unless noted, the call rests on the fitted dose curve; in most records, active means well fitted curve in the direction sought with a large enough effect; inconclusive means small, poorly fitted or top-dose-only effect, or another doubt; inactive means no such curve, though single readings can be large; an effect the other way counts as inactive or inconclusive. Peptide text beside a SMILES is read from it.

How the values were obtained:
[1] = target: ATP-dependent 6-phosphofructokinase (Trypanosoma brucei brucei) (UniProt O15648); test: qHTS Assay to Find Inhibitors of T. brucei phosphofructokinase: hit validation (AID 492961);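 further: luminescence reports ADP formed as PFK phosphorylates fructose-6-phosphate with ATP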; details: T. brucei PFK, ADP-Glo luminescence; series mostly up to 24.3 µM
Chain of ATP-dependent 6-phosphofructokinase (Trypanosoma brucei brucei) (O15648 whole entry, looked up): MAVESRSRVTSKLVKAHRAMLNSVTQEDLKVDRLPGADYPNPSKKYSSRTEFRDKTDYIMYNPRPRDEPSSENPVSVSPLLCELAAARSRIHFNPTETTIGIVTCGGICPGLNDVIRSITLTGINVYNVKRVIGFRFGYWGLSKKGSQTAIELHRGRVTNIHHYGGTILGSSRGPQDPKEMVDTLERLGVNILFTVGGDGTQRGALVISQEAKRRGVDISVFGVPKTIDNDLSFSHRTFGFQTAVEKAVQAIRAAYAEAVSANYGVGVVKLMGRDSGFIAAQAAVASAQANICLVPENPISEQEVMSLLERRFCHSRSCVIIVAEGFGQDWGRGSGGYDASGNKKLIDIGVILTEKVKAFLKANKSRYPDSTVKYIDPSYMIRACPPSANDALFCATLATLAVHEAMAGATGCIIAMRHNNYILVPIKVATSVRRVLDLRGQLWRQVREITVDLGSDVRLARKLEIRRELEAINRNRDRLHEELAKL
Summary of the method: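 ADP-Glo luminescence read-out of ADP formed by 1.25 nM PFK from 0.1 mM ATP and 0.5 mM F6P (TEA pH 8.0, 45 min, RT). Compounds titrated; activity normalized to no-enzyme and full-enzyme controls.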

7G8 = test: qHTS profiling for inhibitors of Plasmodium falciparum proliferation (AID 504749); further: nearly all actives have a fitted effect of over 60% in size; further: potency means the concentration at half of the fitted maximal effect; details: P. falciparum in erythrocytes, SYBR Green DNA, 72 h; series mostly up to 12.8 µM
Summary of the method: (§1)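 SYBR Green fluorescence of parasite DNA, read after lysis and overnight dark incubation, measured growth over 72 h in erythrocyte culture at 0.3% parasitemia and 2.5% hematocrit. Data normalised to DMSO and 0.29 uM artemisinin, with plate-drift correction.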

ATS95 = test: as above; details: P. falciparum in erythrocytes, SYBR Green DNA, 72 h; series mostly up to 12.8 µM
Summary of the method: as §1

CP203 = test: as above; details: P. falciparum in erythrocytes, SYBR Green DNA, 72 h; series mostly up to 12.8 µM
Summary of the method: as §1

CP215 = test: as above; details: P. falciparum in erythrocytes, SYBR Green DNA, 72 h; series mostly up to 12.8 µM
Summary of the method: as §1

CP260 = test: as above; details: P. falciparum in erythrocytes, SYBR Green DNA, 72 h; series mostly up to 12.8 µM
Summary of the method: as §1

CP266 = test: as above; details: P. falciparum in erythrocytes, SYBR Green DNA, 72 h; series mostly up to 12.8 µM
Summary of the method: as §1

ICS = test: as above; details: P. falciparum in erythrocytes, SYBR Green DNA, 72 h; series mostly up to 12.8 µM
Summary of the method: as §1

P94_40 = test: as above; details: P. falciparum in erythrocytes, SYBR Green DNA, 72 h; series mostly up to 12.8 µM
Summary of the method: as §1

W2 = test: as above; details: P. falciparum in erythrocytes, SYBR Green DNA, 72 h; series mostly up to 12.8 µM
Summary of the method: as §1

[2] = Confirmation and Secondary Assay for Modulators of Hemoglobin Beta Chain Splicing at IVS2 705 locus (AID 930); details: HeLa EGFP-705 splicing reporter, GFP fluorescence, 48 h; series mostly up to 46.1 µM;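 further: HeLa cells stably expressing the EGFP-705 splicing reporter; GFP fluorescence per well restored by corrected splicing of the IVS2-705 intron in EGFP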
Summary of the method: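 HeLa EGFP-705 reporter; 500 cells/well, o/n 37C 5% CO2; cpd 2 d; 488 ex/500-520 em laser scan; total peak GFP intensity/well. Ref: 500 nM […] antisense PNA.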

[3] = S16 Schwann cell PMP22 intronic element firefly luciferase assay (AID 624032); details: S16 rat Schwann cells, PMP22 element FLuc, 24 h; series mostly up to 25.7 µM; further: nearly all actives have a fitted effect of over 30% in size; further: potency means the concentration at half of the fitted maximal effect
Summary of the method: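 Luciferase reporter of PMP22 intronic-element expression in stably transfected S16 rat Schwann cells, read by ONE-Glo luminescence after 24 h compound exposure at 37 C. Activity scaled between DMSO (0%) and positive-control PTC124; concentration-effect curves quality-classified.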

[4] = target: Cytochrome P450 3A4 (Homo sapiens) (UniProt P08684); test: qHTS Assay for Inhibitors and Substrates of Cytochrome P450 3A4 (AID 884); details: recombinant CYP3A4, Luciferin-PPXE luminescence; series mostly up to 57.1 µM; further: nearly all actives have a fitted effect of over 50% in size; further: potency means the concentration at half of the fitted maximal effect
Chain of Cytochrome P450 3A4 (Homo sapiens) (P08684 whole entry, looked up): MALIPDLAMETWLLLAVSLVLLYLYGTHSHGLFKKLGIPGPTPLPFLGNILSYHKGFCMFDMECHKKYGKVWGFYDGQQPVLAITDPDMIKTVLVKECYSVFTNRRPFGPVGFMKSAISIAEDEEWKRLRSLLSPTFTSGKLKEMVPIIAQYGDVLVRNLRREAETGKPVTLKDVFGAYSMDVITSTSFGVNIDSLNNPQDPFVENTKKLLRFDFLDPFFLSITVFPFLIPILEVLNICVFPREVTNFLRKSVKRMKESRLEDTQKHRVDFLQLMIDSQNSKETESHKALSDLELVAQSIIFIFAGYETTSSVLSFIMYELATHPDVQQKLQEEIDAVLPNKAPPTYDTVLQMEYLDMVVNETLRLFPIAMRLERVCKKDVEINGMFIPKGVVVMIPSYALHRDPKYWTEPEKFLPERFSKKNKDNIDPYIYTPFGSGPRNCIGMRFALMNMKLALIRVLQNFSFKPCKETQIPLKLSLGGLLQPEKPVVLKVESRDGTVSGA
Summary of the method: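 Luminescent readout of luciferin produced by CYP3A4 (20 nM) dealkylation of Luciferin-PPXE, 25 uM (its KM). NADPH-driven reaction ran 60 min at RT after 10 min compound preincubation; data scaled to 57 uM ketoconazole as 100% inhibition.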

[5] = Confirmation and Secondary Assay for Modulators of Hemoglobin Beta Chain Splicing at IVS2 654 locus (AID 910); details: HeLa EGFP-654 splicing reporter, GFP fluorescence, 48 h; series mostly up to 46.1 µM;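 further: HeLa cells stably carrying EGFP split by mutant beta-globin IVS2-654 intron; per-well total GFP intensity by laser scanning cytometry after 2-day treatment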
Summary of the method: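 Readout: per-well total peak green fluorescence (488 nm ex, 500–520 nm em) from objects 5–250 µm, reflecting correct splicing of an EGFP-654 reporter. Compounds were applied for 2 days at 37 °C to overnight-plated HeLa EGFP-654 cells; controls were DMSO and 500 nM IVS2-654 PNA.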

[6] = target: Glucocorticoid receptor (Homo sapiens) (UniProt P04150); test: GR-GFP Redistribution (AID 450;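 active means compounds whose dose series gives a full or clear partial fitted curve of increased nuclear translocation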; further: potency means the concentration at half of the fitted maximal effect); details: U2OS GR-GFP nuclear translocation, laser cytometry, 2 h
Chain of Glucocorticoid receptor (Homo sapiens) (P04150 whole entry, looked up): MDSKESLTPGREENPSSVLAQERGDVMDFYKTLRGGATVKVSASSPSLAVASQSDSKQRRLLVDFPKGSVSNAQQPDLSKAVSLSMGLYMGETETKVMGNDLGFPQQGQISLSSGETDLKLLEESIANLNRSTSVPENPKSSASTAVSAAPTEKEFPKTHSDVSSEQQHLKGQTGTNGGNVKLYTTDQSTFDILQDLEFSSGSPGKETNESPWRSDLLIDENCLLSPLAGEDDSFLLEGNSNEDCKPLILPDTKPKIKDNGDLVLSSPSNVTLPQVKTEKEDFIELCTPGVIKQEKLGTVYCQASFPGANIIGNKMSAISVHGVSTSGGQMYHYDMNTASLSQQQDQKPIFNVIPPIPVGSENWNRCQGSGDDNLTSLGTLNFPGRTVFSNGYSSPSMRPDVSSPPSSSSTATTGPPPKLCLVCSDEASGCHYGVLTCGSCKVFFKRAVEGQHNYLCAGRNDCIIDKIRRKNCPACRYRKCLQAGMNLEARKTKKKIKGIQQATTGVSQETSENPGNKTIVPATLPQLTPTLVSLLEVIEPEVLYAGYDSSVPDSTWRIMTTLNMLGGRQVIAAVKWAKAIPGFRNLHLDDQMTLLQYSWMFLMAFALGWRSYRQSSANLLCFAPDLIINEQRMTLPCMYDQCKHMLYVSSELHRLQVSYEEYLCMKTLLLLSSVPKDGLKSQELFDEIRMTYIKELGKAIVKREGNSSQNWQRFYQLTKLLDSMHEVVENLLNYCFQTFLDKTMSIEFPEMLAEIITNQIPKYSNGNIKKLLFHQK

[7] = target: Cytochrome P450 2D6 (Homo sapiens) (UniProt P10635); test: qHTS Assay for Inhibitors and Substrates of Cytochrome P450 2D6 (AID 891); details: recombinant CYP2D6, luciferin-ME EGE luminescence; series mostly up to 57.1 µM;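 further: luciferin methyl ether substrate demethylated by CYP2D6 with NADPH regeneration; nearly all actives have a fitted effect of over 60% in size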
Chain of Cytochrome P450 2D6 (Homo sapiens) (P10635 whole entry, looked up): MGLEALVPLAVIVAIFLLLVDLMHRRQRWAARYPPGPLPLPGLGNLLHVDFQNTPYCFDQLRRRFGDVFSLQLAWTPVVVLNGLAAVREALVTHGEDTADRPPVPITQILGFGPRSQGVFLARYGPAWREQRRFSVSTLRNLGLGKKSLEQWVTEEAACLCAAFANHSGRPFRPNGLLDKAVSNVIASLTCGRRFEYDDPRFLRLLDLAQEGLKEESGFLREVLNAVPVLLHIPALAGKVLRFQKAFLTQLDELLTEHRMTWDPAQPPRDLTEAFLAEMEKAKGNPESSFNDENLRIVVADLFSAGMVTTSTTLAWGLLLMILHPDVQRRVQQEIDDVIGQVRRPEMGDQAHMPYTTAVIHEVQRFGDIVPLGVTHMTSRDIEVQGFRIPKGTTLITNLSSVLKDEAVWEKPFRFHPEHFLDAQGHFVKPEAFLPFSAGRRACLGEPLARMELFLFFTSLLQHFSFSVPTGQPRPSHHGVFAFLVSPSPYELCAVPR
Summary of the method: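 Luminescent read-out of luciferin formed by 5 nM human CYP2D6 demethylating 30 uM Luciferin-ME EGE (Km level) over 60 min at room temperature after NADPH regeneration addition. Data normalized to full inhibition by 1.43 uM quinidine.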

[8] = target: Cytochrome P450 3A4 (Homo sapiens) (UniProt P08684); test: qHTS Assay for Activators of Cytochrome P450 3A4 (AID 885); details: recombinant CYP3A4, Luciferin-PPXE luminescence, 60 min; series mostly up to 57.1 µM; further: nearly all actives have a fitted effect of over 65% in size
Summary of the method: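 Using 20nM recombinant human CYP3A4 in potassium phosphate (200mM), substrate Luciferin-PPXE at 25uM, luminescent luciferin detection followed a 60-min RT NADPH reaction; data scaled to 57 uM ketoconazole.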

Compound	outcome [1]	Potency (7G8)	Potency (ATS95)	Potency (CP203)	Potency (CP215)	Potency (CP260)	Potency (CP266)	Potency (ICS)	Potency (P94_40)	Potency (W2)	Potency [2]	Potency [3]	Potency [4]	Potency [5]	Potency [6] [µM]	Potency [7]	Potency [8]
C[C@]1(c2ccccc2)OC(C(=O)O)=CC1=O	inactive	inactive	inactive	inactive	inactive	inactive	inactive	inactive	inactive	inactive	–	–	–	–	–	–	–
COC1C=CO[C@@]2(C)Oc3c(C)c(O)c4c(O)c(c(C=NN5CCN(C)CC5)c(O)c4c3C2=O)NC(=O)/C(C)=C\C=CC(C)C(O)[C@@H](C)C(O)C(C)[C@H](OC(C)=O)C1C (stereo partly drawn)	inactive	0.112 µM (active)	2.51 µM (active)	4.26 µM (active)	4.26 µM (active)	1.41 µM (active)	6.75 µM (active)	0.0891 µM (active)	0.282 µM (active)	0.12 µM (active)	inactive	20.3 µM (active)	–	–	–	–	–
CN(C)CCc1c[nH]c2ccc(CC3COC(=O)N3)cc12 (stereo not drawn)	inactive	–	inactive	inactive	inactive	inactive	–	inactive	inactive	inactive	inactive	inactive	inactive	inactive	–	–	–
CNC1C(OC2C(O[C@@H]3C(O)C(O)[C@@H](N=C(N)N)C(O)C3N=C(N)N)OC(C)[C@@]2(O)CO)OC(CO)C(O)C1O (stereo partly drawn)	inactive	inactive	inactive	–	inactive	inactive	inactive	inactive	inactive	inactive	inactive	inactive	inactive	inactive	–	–	–
COC(=O)N/N=C/C1=C[N+](=O)c2ccccc2[N+]1=O	inactive	inactive	inactive	–	inactive	inactive	inactive	inactive	inactive	–	inactive	–	inactive	inactive	–	–	–
COc1cc2ccc(=O)oc2c(O)c1O	–	–	–	–	–	–	–	–	–	–	inactive	–	inactive	inactive	> 46	inactive	–
CC1=C(CCC(=O)O)c2cc3nc(cc4[nH]c(cc5[nH]c(cc1n2)c(C)c5C(C)O)c(C)c4C(C)O)C(C)=C3CCC(=O)O (stereo not drawn)	–	–	–	–	–	–	–	–	–	–	inactive	–	inactive	inactive	–	–	–
CN(C)CCCOC1C(C(O)CO)OC2OC(C)(C)O[C@@H]21 (stereo partly drawn)	inactive	inactive	inactive	inactive	inactive	–	inactive	inactive	inactive	inactive	inactive	inactive	inactive	inactive	–	–	–
CNC1CC(N)[C@H](O)[C@@H](O[C@@H]2OC(CO)C3OC4(OC(C(N)CO)C(O)C(O)C4O)O[C@@H]3[C@H]2O)C1O (stereo partly drawn)	inactive	inactive	inactive	inactive	inactive	inactive	inactive	inactive	inactive	–	inactive	–	inactive	inactive	–	–	–
CCC(C)C(=O)OC1CCC=C2C=CC(C)C(CCC3CC(O)CC(=O)O3)[C@@H]21 (stereo partly drawn)	inactive	inactive	inactive	inactive	inactive	inactive	inactive	inactive	inactive	inactive	inactive	–	20 µM (active)	inactive	–	–	inactive
COc1c(O)cc(O)cc1O	–	–	–	–	–	–	–	–	–	–	inactive	–	–	inactive	–	–	inactive
Nc1nc2ncc(CNc3ccc(C(=O)NC(CCC(=O)O)C(=O)O)cc3)nc2c(=O)[nH]1 (stereo not drawn)	inactive	inactive	–	inactive	–	inactive	inactive	inactive	inactive	inactive	inactive	inactive	inactive	inactive	–	–	–
CCC(CCC(C)C1CCC2C3CC=C4CC(O)CC[C@@]4(C)C3CC[C@@]12C)C(C)C (stereo partly drawn)	inactive	inactive	inactive	inactive	inactive	inactive	inactive	inactive	inactive	inactive	inactive	inactive	–	–	–	–	–
COC(=O)C(Cc1ccccc1)NC(=O)C(N)CC(=O)O (stereo not drawn) (H-Asp-Phe-OMe; configuration not given here)	inactive	inactive	inactive	inactive	inactive	inactive	inactive	inactive	inactive	inactive	inactive	inactive	inactive	inactive	–	–	–
Cc1cc(O)c(C=O)c2c1C(=O)Oc1c(COC(=O)/C=C/C(=O)O)c(O)c(C(=O)O)c(C)c1O2	–	–	–	–	–	–	–	–	–	–	inactive	–	–	inactive	–	–	inactive
CC[C@H](C(=O)[C@H](C)[C@H](O)[C@H](C)CCc1ccc(C)c(O)c1C(=O)O)[C@H]1O[C@](CC)([C@@H]2CC[C@@](O)(CC)[C@H](C)O2)C[C@H]1C	–	–	–	–	–	–	–	–	–	–	–	–	–	–	> 20.6	–	inactive
C/C1=C2N=C(/C=C3N=C(/C(C)=C4\[N-]C(C)(C5N=C1C(C)(CCC(=O)NCC(C)OP(=O)([O-])O[C@H]1C(O)C(n6cnc7cc(C)c(C)cc76)O[C@@H]1CO)C5CC(N)=O)C(C)(CC(N)=O)C4CCC(N)=O)C(C)(CC(N)=O)C\3CCC(N)=O)C(C)(C)C/2CCC(N)=O.[CH2-]C1OC(n2cnc3c(N)ncnc32)C(O)C1O.[Co] (stereo partly drawn)	inactive	inactive	inactive	inactive	inactive	inactive	inactive	–	inactive	–	inactive	14.4 µM (active)	–	inactive	–	–	inactive
